Records with an inconclusive call do not appear. Calls of active or inactive are those of the source. Calls come from the whole dose curve; as a rule, active = well fitted cell-killing curve with a large enough effect; inconclusive = small, poorly fitted or top-dose-only effect, or effect the other way; inactive = no such curve, though single readings can be large or run the other way. Peptide text beside a SMILES is read from it.
Experiment: Quantitative High-Throughput drug screen in 47 multiple myeloma cell lines against the NCATS MIPE library collection: Delta47_JCRB cell viability assay (AID 1918925; note: nearly all actives have a fitted effect of over 45% in size)
Conditions: Delta47 myeloma viability, CellTiter-Glo ATP, 48 h; series mostly up to 45.8 µM
Source text: PI: Beverly A. Mock Ph.D.
Laboratory of Cancer Biology and Genetics,
Center for Cancer Research, National Cancer Institute,
National Institute of Health, Bethesda, Maryland
Drug resistance and disease progression are common in multiple myeloma (MM) patients, underscoring the need for new therapeutic combinations. […] We hypothesized that effective combinations would reduce MYC expression and enhance p16 activity. […] These preclinical data identify potentially useful drug combinations for evaluation in drug-resistant MM and reveal potential mechanisms of combined drug sensitivity.
Described herein is the primary MIPE qHTS used to cherrypick compounds. Validated compounds were then further tested for potential synergistic activiy.
[1] Peat TJ, Gaikwad SM, Dubois W, Gyabaah-Kessie N, Zhang S, Gorjifard S, Phyo Z, Andres M, Hughitt VK, Simpson RM, Miller MA, Girvin AT, Taylor A, Williams D, D'Antonio N, Zhang Y, Rajagopalan A, Flietner E, Wilson K, Zhang X, Shinn P, Klumpp-Thomas C, McKnight C, Itkin Z, Chen L, Kazandijian D, Zhang J, Michalowski AM, Simmons JK, Keats J, Thomas CJ, Mock BA. Drug combinations identified by high-throughput screening promote cell cycle transition and upregulate Smad pathways in myeloma. Cancer Lett. 2023 Aug 1;568:216284. doi: 10.1016/j.canlet.2023.216284. Epub 2023 Jun 24. PMID: 37356470; PMCID: PMC10408729.
SEQUENCE No. (e.g., 1, 2, 3, etc.); […] (e.g., Cells, Incubation, Reagent, etc.); VALUE and DESCRIPTION.
1; Cells; 5 uL; white, solid bottom 1536-well Greiner assay plate.
2; Compounds; 23 nL; Kalypsis pin tool (Wako USA) equipped with a 1536-well pin head to transfer to the assay plates.
3; Incubation; 48 hours; 37C incubation.
4; Reagent;5uL; CellTiter Glo (Promega).
5; Detector; 425V; Luminescence; Viewlux PerkinElmer.
NOTES (numbers refer to Sequence numbers above)
1. The cell-based screening methods employed in this study were like those previously published. Briefly, the corresponding myeloma cell lines were screened in 1,536-well plates with 500 cells, 5-uL per well for inhibition of cell viability (assessed by measuring ATP levels with CellTiterGlo).
2. NCATS MIPE 4.0 library of approved and investigational drugs were added using the Kalypsis pin tool. Wells treated with DMSO only for 100% viability and media only wells for 0% viability were used as controls.
3. The assay plates were covered and incubated for 48 hours in a 37C, 5% CO2 incubator with controlled humidity.
4. After 48 hours, CellTilter-GloTM luminescent substrate mix (Promega) reagent was added to the assay plate and plates we incubated for 5 min at room temperature.
5. Signal was measured as median relative luminescence units on a ViewLux (PerkinElmer) multiplate reader.
[1] Heske CM, Davis MI, Baumgart JT, Wilson K, Gormally MV, Chen L, Zhang X, Ceribelli M, Duveau DY, Guha R, Ferrer M, Arnaldez FI, Ji J, Tran HL, Zhang Y, Mendoza A, Helman LJ, Thomas CJ. Matrix Screen Identifies Synergistic Combination of PARP Inhibitors and Nicotinamide Phosphoribosyltransferase (NAMPT) Inhibitors in Ewing Sarcoma. Clin Cancer Res. 2017 Dec 1;23(23):7301-7311. doi: 10.1158/1078-0432.CCR-17-1121. Epub 2017 Sep 12. PMID: 28899971; PMCID: PMC6636827.
Potency is the fitted concentration of half-maximal effect.

Row | SMILES | Potency
1 | COC(=O)[C@H](Cc1ccccc1)NC(=O)[C@@H](N)CC(=O)O (H-Asp-Phe-OMe) | inactive
2 | CC[C@]1(O)C[C@H]2CN(CCc3c([nH]c4ccccc34)[C@@](C(=O)OC)(c3cc4c(cc3OC)N(C=O)[C@H]3[C@@](O)(C(=O)OC)[C@H](OC(C)=O)[C@]5(CC)C=CCN6CC[C@]43[C@@H]65)C2)C1 | 0.0047 µM (active)
3 | Nc1nc(N)c(N=O)c(OCC2CCCCC2)n1 | 4.18 µM (active)
4 | CC(C)[N+]1(C)[C@@H]2CC[C@H]1CC(OC(=O)C(CO)c1ccccc1)C2 (stereo not given in full) | inactive
5 | Nc1cc(C(Cl)=C(Cl)Cl)c(S(N)(=O)=O)cc1S(N)(=O)=O | inactive
6 | CN(C)[C@@H](CCOc1cccc2ccccc12)c1ccccc1 | 18.7 µM (active)
7 | CCN(CC)CCOc1ccc(Nc2ncc3cc(-c4c(Cl)cccc4Cl)c(=O)n(C)c3n2)cc1 | 1.32 µM (active)
8 | COc1c2occc2cc2ccc(=O)oc12 | inactive
9 | COc1cc2nc(N3CCN(C(=O)C4CCCO4)CC3)nc(N)c2cc1OC (stereo not given) | inactive
10 | O=P(O)(O)C(O)(Cn1ccnc1)P(=O)(O)O | inactive
11 | C[C@@H](c1ncncc1F)[C@](O)(Cn1cncn1)c1ccc(F)cc1F | inactive
12 | NC(=NCc1ccccc1)NC(=O)c1nc(Cl)c(N)nc1N | 6.62 µM (active)
13 | O=c1cc(N2CCOCC2)oc2c(-c3ccccc3)cccc12 | 1.48 µM (active)
14 | COc1cc2c(N3CCN(C(=O)Nc4ccc(OC(C)C)cc4)CC3)ncnc2cc1OCCCN1CCCCC1 | 8.33 µM (active)
15 | CN(C)C(=O)[C@H](O)[C@H](Cc1ccccc1)NC(=O)c1cc2cc(Cl)ccc2[nH]1 | 4.18 µM (active)
16 | COc1ccccc1N1CCN(CCN(C(=O)C2CCCCC2)c2ccccn2)CC1 | 10.5 µM (active)
17 | Oc1ccc2ccccc2c1SSc1c(O)ccc2ccccc12 | 16.6 µM (active)
18 | CC(=O)N1CCN(c2ccc(OC[C@H]3CO[C@](Cn4ccnc4)(c4ccc(Cl)cc4Cl)O3)cc2)CC1 | 18.7 µM (active)
19 | CC1Cc2ccccc2N1NC(=O)c1ccc(Cl)c(S(N)(=O)=O)c1 (stereo not given) | inactive
20 | COc1cc2c(cc1OC)C1CC(=O)C(CC(C)C)CN1CC2 (stereo not given) | inactive

Row | SMILES | Potency
21 | C[C@H](Cn1cnc2c(N)ncnc21)OCP(=O)(O)O | inactive
22 | CC(C)Oc1ccc2c(=O)c(-c3ccccc3)coc2c1 | inactive
23 | Nc1nc(Cl)nc2c1ncn2[C@H]1C[C@H](O)[C@@H](CO)O1 | 0.235 µM (active)
24 | COCCCN1CCC(NC(=O)c2cc(Cl)c(N)c3c2OCC3)CC1 | 18.7 µM (active)
25 | CS(=O)(=O)OCCCCOS(C)(=O)=O | inactive
26 | CC1(C)CCC(C)(C)c2cc(NC(=O)c3ccc(C(=O)O)cc3)ccc21 | 16.6 µM (active)
27 | CC1(C)C(=O)N(CCN2CCC(C(=O)c3ccc(F)cc3)CC2)c2ccccc21 | 16.6 µM (active)
28 | CCCOc1ccc2nc(NC(=O)OC)[nH]c2c1 | 0.0118 µM (active)
29 | CCC1=C(C)CN(C(=O)NCCc2ccc(S(=O)(=O)NC(=O)NC3CCC(C)CC3)cc2)C1=O (stereo not given) | inactive
30 | Cc1cc(O)c2c(c1)C(=O)c1cc(O)cc(O)c1C2=O | inactive
31 | CCN(CCO)CCCC(C)Nc1ccnc2cc(Cl)ccc12 (stereo not given) | inactive
32 | Nc1ccc(S(N)(=O)=O)cc1 | inactive
33 | Cc1ccc(Nc2nccc(N(C)c3ccc4c(C)n(C)nc4c3)n2)cc1S(N)(=O)=O | 16.6 µM (active)
34 | Cc1cc(=O)c2c(O)c3c(O)cc(=O)c4c3c3c(cc(O)c1c23)C(C)(C)C=4O | 0.372 µM (active)
35 | O=C(O)c1cn(-c2ccc(F)cc2)c2cc(N3CCNCC3)c(F)cc2c1=O | inactive
36 | Cc1ccc(C(=O)c2cc(O)c(O)c([N+](=O)[O-])c2)cc1 | 26.4 µM (active)
37 | Cc1cc(C2CCCCC2)n(O)c(=O)c1 | 6.62 µM (active)
38 | O=C(NCC1CCCCN1)c1cc(OCC(F)(F)F)ccc1OCC(F)(F)F (stereo not given) | 8.33 µM (active)
39 | O=C1CCc2ccc(OCCCCN3CCN(c4cccc(Cl)c4Cl)CC3)cc2N1 | 23.5 µM (active)
40 | CCc1nc(N)nc(N)c1-c1ccc(Cl)cc1 | inactive

Reference: PubChem BioAssay (NCATS)
